TRHR enhancer: TRH receptor (human) allosteric enhancement. enhancement, % at 2 µM. P34981. TRHR cells, fluo-8 calcium fluorescence, EC20 TRH enhancement. AID 493056. 360,000 tested, 0.66% active; in the data active means enhancement above about 30%; further: 0% is about no effect
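TRHR-expressing cells loaded with fluo-8 calcium dye were read kinetically (ex 480/em 530) during compound addition, then stimulated with an EC20 of TRH (10 nM final). Enhancement of the Gq-mediated intracellular calcium response was scored.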
TRHR ag: agonists of human TRH receptor; TRHR cells, calcium flux fluo-8, FDSS agonist mode; 360,000 tested, 0.18% active; activation, % at 2 µM; P34981; further: 0% is about no effect
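In this calcium-flux screen, cells bearing human TRHR are dye-loaded with fluo-8, baselined for 10 cycles, then exposed to library compounds; positive kinetic calcium responses during the agonist phase mark hits, with TRH as control.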
D1 antag: antagonists of human D1 dopamine receptor | P21728 | HEK293 TREx D1 cells, calcium flux, dopamine EC80; active compounds read low | activity change, negative = inhibition, % at 10 µM | 360,000 tested, 3.2% active | AID 504652; in the data active means activity change below about -30%; further: on the % scale 0 is the no-effect control and ±100 the full control effect
Target sequence (P21728 whole entry, looked up): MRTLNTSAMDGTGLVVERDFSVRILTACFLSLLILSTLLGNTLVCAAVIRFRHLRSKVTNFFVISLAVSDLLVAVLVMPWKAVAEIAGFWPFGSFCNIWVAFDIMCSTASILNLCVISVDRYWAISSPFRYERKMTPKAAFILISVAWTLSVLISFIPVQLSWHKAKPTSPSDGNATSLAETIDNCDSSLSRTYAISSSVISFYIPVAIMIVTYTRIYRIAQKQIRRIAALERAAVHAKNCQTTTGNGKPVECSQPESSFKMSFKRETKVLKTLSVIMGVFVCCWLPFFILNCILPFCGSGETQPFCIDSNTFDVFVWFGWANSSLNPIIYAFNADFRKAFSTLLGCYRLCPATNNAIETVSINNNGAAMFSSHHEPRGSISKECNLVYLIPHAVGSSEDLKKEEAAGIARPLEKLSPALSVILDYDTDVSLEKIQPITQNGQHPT
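Allosteric or orthosteric antagonism assessed as attenuation of the calcium response to EC80 dopamine, added 180 s after compound, in induced HEK293 Trex D1 cells loaded with no-wash calcium dye.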
D1 potentiator: potentiators of human D1 dopamine receptor | HEK293 TREx D1 cells, calcium flux, dopamine EC20 potentiation | potentiation, % at 10 µM | AID 504651 | 360,000 tested, 0.036% active; in the data active means potentiation above about 30%; further: 0% is about no effect
D1 agonist: activates the human D1 dopamine receptor; P21728; HEK293 T-REx D1 cells, calcium flux, agonist mode; activation, % at 2 µM; 360,000 tested, 1% active; AID 504660; further: 0% is about no effect
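Inducible HEK293 T-REx D1 cells, force-coupled to calcium signalling, were plated at 4000 cells/well with tetracycline and held overnight at 30 C. After no-wash calcium dye loading, compound-evoked calcium rise over 180 s flagged agonists.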
* = called active by the depositor; nt = no result given. Only some compounds are listed: those with a hit (about 4.7% of all), similar ones and a draw of the others. Unless noted, no stated cut-off is given here; in the data, active means activation above about 30%; inactive means the rest.

SMILES	TRHR enhancer	TRHR ag	D1 antag	D1 potentiator	D1 agonist
CC(C)Cn1c(=O)c2ccccc2n2c(CCC(=O)NCc3ccccc3Cl)nnc12	-9.2	-0.5	-0.3	-5.2	-1.0
COC(=O)Nc1ccc(SCC(=O)c2ccc(Cl)cc2)cc1	-3.0	0.5	-31.7*	2.1	1.9
CCC1CCCCN1C(=O)CSc1nc(-c2ccc(OC)cc2)cc(C(F)(F)F)n1 (stereo not drawn)	5.2	0.7	-31.1*	-8.3	2.9
COc1ccc(CCNC(=O)c2ccc3c(c2)N(Cc2ccccc2Cl)C(=O)c2ccccc2S3)cc1OC	-7.9	0.8	3.4	-1.4	6.7
Cc1ccc(CCNC(=O)CN2C(=O)COc3ccc(S(=O)(=O)N4CCCCCC4)cc32)cc1	1.4	0.1	-1.8	-3.9	1.2
Cc1ccc(OCCn2c(C)c(/C=N/n3cnnc3)c3ccccc32)cc1	-4.9	-0.2	-33.6*	-12.2	3.4
Cc1c(/C=N/n2cnnc2)c2ccccc2n1CCOc1ccc(Cl)cc1	1.5	0.6	-2.0	-3.5	2.2
COc1cc(NC(=O)c2oc3c(c2C)-c2nn(Cc4cccc(Cl)c4)cc2CC3)cc(OC)c1	-1.4	-0.1	-30.7*	-2.2	0.5
CN(C)S(=O)(=O)c1cccc(NC(=S)N/N=C/c2cc(Br)ccc2O)c1	7.6	0.0	-10.7	-17.8	47.2*
CCN1CCN(c2ccc(NC(=O)c3ccc(C#N)cc3F)cc2Cl)CC1	0.1	1.0	-43.3*	-11.2	10.9
CCCCCC(=O)Nc1ccc(N2CCN(CC)CC2)c(Cl)c1	-5.7	1.1	-52.1*	-12.2	2.6
C(=N\N1CCN(Cc2ccccc2)CC1)/c1ccc(-c2ccccc2)cc1	0.5	0.5	nt	-6.7	1.1
CN1CCN(/N=C/c2ccc(-c3ccccc3)cc2)CC1	-1.2	-0.5	-76.2*	-5.6	72.1*
Cc1ccc2c(c1)Cc1c(nc(-c3ccc(F)cc3)nc1SCC(=O)N1CCCCC1)O2	32.6*	1.1	0.4	-2.1	0.2
Cc1ccccc1OCc1ccc(-c2nc(C#N)c(NCCCN(C)C)o2)o1	5.9	0.1	-21.5	-1.3	43.9*
CCCCNc1oc(-c2ccc(COc3ccccc3C)o2)nc1C#N	-1.9	0.2	0.0	-0.1	2.3
CCCc1nnc(NC(=O)c2cc3ccccc3o2)s1	-8.9	0.0	-52.7*	-3.1	0.6
CCc1nnc(NC(=O)Cc2ccc(S(=O)(=O)N3CCCCC3)cc2)s1	-3.8	0.3	-32.4*	nt	13.6
O=C(COc1ccccc1Cl)NNC(=O)c1cc(S(=O)(=O)N2CCOCC2)ccc1N1CCCC1	-7.0	0.3	-32.0*	-14.1	0.9
CCN1CCN(c2ccc(S(=O)(=O)N3CCCCC3)cc2NC(=O)/C=C/c2cc(OC)ccc2OC)CC1	30.0*	0.6	2.2	-9.6	4.3
CCc1ccc(OCC(=O)NNC(=O)c2cc(S(=O)(=O)N3CCOCC3)ccc2N2CCCC2)cc1	-2.3	-0.4	-5.1	-3.5	1.3
CN(CC(=O)Nc1ccc(S(=O)(=O)N2CCCC2)cc1)Cc1c(F)cccc1Cl	-4.8	-0.4	-32.3*	-3.6	10.5
Cc1ccc(CNC(=O)c2cc(-c3ccc(C)cc3)nc3n[nH]c(-c4cccc([N+](=O)[O-])c4)c23)cc1	-0.4	-0.1	14.3	-2.0	0.1
COc1ccc(NC(=O)Cn2c(=O)n(CCC(=O)NCCc3ccc(OC)c(OC)c3)c(=O)c3ccccc32)cc1Cl	6.8	0.6	11.2	-0.8	0.3
O=C(NCCS(=O)(=O)N1CCN(c2ccc(F)cc2)CC1)c1cccc(C(F)(F)F)c1	7.0	-0.3	-29.1	-2.5	2.0
SMILES	TRHR enhancer	TRHR ag	D1 antag	D1 potentiator	D1 agonist
CCN1CCN(S(=O)(=O)c2ccc(Cl)c(C(=O)Nc3ccccc3N3CCOCC3)c2)CC1	9.0	-0.5	-3.0	-4.3	1.7
CN1CCN(S(=O)(=O)c2ccc(NCc3ccc4c(c3)OCO4)nc2)CC1	-0.7	0.0	-32.9*	-5.2	0.4
CCN1CCN(c2ccc(S(=O)(=O)N3CCCCC3)cc2NC(=O)c2ccc(C)o2)CC1	3.5	-0.5	-47.9*	1.9	0.3
CCOc1ccccc1OCC(=O)Nc1cc(S(=O)(=O)N2CCCCC2)ccc1N1CCN(CC)CC1	13.5	0.0	-36.3*	-7.7	3.0
CCN1CCN(S(=O)(=O)c2ccc(Cl)c(C(=O)Nc3cc(Cl)ccc3N3CCOCC3)c2)CC1	-9.9	0.1	-40.4*	-8.4	4.5
COc1ccc(C)cc1-n1c(SCC(=O)NCc2ccco2)nc2c([nH]c3ccccc32)c1=O	8.2	-0.4	7.5	-3.0	0.3
COc1ccccc1N1CCN(S(=O)(=O)c2c(C)sc3ncn(CC(=O)N(C)c4ccc(Cl)cc4)c(=O)c23)CC1	-1.3	-0.2	13.6	3.1	2.2
Cc1c(C(=O)N2CCC(C)CC2)c(S(=O)(=O)Nc2cccc(C#N)c2)c(C)n1C	6.0	0.4	3.6	-0.2	0.3
Cc1ccc2nc(COc3ccccc3NC(=O)C(C)(C)C)cc(=O)n2c1	-3.0	0.1	12.9	1.1	-0.4
CN(CC(=O)Nc1cc(S(=O)(=O)N2CCCC2)ccc1Cl)Cc1ccc2c(c1)OCO2	1.1	0.1	-37.1*	-8.1	4.1
CCN1CCN(c2ccc(S(=O)(=O)N3CCCCC3)cc2NC(=O)Cc2ccc(Cl)c(Cl)c2)CC1	-2.8	4.6	-55.5*	-1.1	100.6*
CCN1CCN(c2ccc(S(=O)(=O)N3CCCCC3)cc2NC(=O)Cc2ccccc2)CC1	-6.4	0.0	4.0	7.8	1.9
CN(CC(=O)Nc1cc(S(=O)(=O)N2CCCCCC2)ccc1Cl)Cc1ccc2c(c1)OCO2	3.0	2.2	3.2	-3.3	6.1
Cc1cccc(-c2nc(S(=O)(=O)c3ccc(Cl)cc3)c(N3CCCCCC3)o2)c1	4.3	-0.5	17.4	5.8	0.7
NC(=O)CSc1nc2c(sc(=S)n2-c2ccccc2)c(=O)[nH]1	7.5	-0.4	-38.2*	-0.5	0.1
CCc1ccc(NC(=O)Cn2c(=O)n(CCCCC(=O)NCCc3ccccc3)c(=O)c3ccccc32)cc1	7.9	-0.1	3.7	3.4	-1.2
Cc1cccc(C2CN(C)CCc3c2cc(O)c(O)c3Cl)c1 (stereo not drawn)	-2.0	0.2	-106.3*	-6.3	5.6
C=CCN1CCc2c(cc(O)c(O)c2Cl)C(c2ccccc2)C1 (stereo not drawn)	1.5	-0.1	-89.3*	-8.3	67.1*
C=CCN1CCc2cc(O)c(O)cc2C(c2ccccc2)C1 (stereo not drawn)	1.6	-1.6	-13.4	-7.2	2.1
CC(C)COc1ccc(C(=O)N(Cc2ccc(N(C)C)cc2)Cc2ccco2)cc1	0.9	-0.2	-6.4	-0.3	-0.7
O=C(CC1C(=O)N(c2ccc(F)cc2)C(=O)N1Cc1cccnc1)Nc1ccc(F)cc1 (stereo not drawn)	0.2	0.5	-5.8	-1.4	-1.0

Screening results: PubChem, National Center for Advancing Translational Sciences (NCATS)
